# In PubChem BioAssay AID504848 (National Center for Advancing Translational Sciences (NCATS), 2011):
# About 1,400 (61%) of roughly 2,300 compounds were called active. Not shown: some 29% with an inconclusive outcome. So high a share suggests a set chosen from earlier hits. The list shows a part of the results. Values without a mark were called inactive. Calls follow the shape of the dose curve; as a rule, active = well fitted inhibition curve with a large enough effect; inconclusive = small, poorly fitted or top-dose-only effect, or effect the other way; inactive = no such curve, though single readings can be large or run the other way.
# Test: Confirmation screen for delayed death inhibitors of the malarial parasite plastid, 96 hour incubation; also: nearly all actives have a fitted effect of over 60% in size
# Details: P. falciparum luciferase growth in erythrocytes; series mostly up to 28.7 µM; activity change, negative = inhibition: at the top concentration
# Summary of the method: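 Erythrocytes infected with luciferase-expressing P. falciparum (2% hematocrit, 0.1% parasitemia final) in RPMI 1640 with 0.5% Albumax, exposed to compounds 96 h at 37 C, 5% CO2. Growth inhibition read as decreased luciferase luminescence.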
# % is scaled to controls: 0 for no effect and ±100 for the full control effect; potency is read from the fitted curve at half-maximal effect.
SMILES,Potency,"activity change, negative = inhibition [%]"
O=C(NCc1ccccc1)C1=C[C@@H](c2coc3ccccc3c2=O)C[C@@H](OCc2ccc(CO)cc2)O1,7.08 µM (active),–
CC(=O)Nc1sc2c(c1-c1nc3ccccc3s1)CCN(C(C)C)C2,0.316 µM (active),–
Cc1ccc(-c2cc(=O)c3ccc(F)cc3[nH]2)cc1,3.98 µM (active),–
NC(=O)CSc1nc2c(sc3ccccc32)c(=O)n1CCCN1CCOCC1,3.16 µM (active),–
CCOc1ccc(CCn2c(-c3ccco3)nc3ccccc3c2=O)cc1OCC,10 µM (active),–
Cc1cccc(C)c1NC(=O)CCCn1nc(C)c2c(C)n(-c3ccccc3)nc2c1=O,10 µM (active),–
Cc1cccc(N2CCN(S(=O)(=O)c3ccc4c(c3)NC(=O)CO4)CC2)c1C,11.2 µM (active),–
O=C(COc1ccccc1)N1CCN(S(=O)(=O)c2ccc(Br)cc2)CC1,10 µM (active),–
CCOC(=O)C[n+]1c(C)ccc2c1CCC2,12.6 µM (active),–
S=c1[nH]nc(-c2ccccn2)n1/N=C/c1ccc(-c2ccccc2Br)o1,–,-12.3
CN(C(=O)COc1coc(CN2CCN(c3ccccc3)CC2)cc1=O)c1ccccc1,10 µM (active),–
N#CC(C#N)=C1C=CC=CN1/C(=C\c1ccco1)C(=O)c1ccc(-c2ccccc2)cc1,12.6 µM (active),–
Cc1ccc(C(=O)C[n+]2ccccc2C)cc1[N+](=O)[O-],11.2 µM (active),–
O=C(Nc1ccncc1)c1ccc(Cl)c(S(=O)(=O)N2CCCC2)c1,8.91 µM (active),–
CC(C)(C)OC(=O)CNC(=O)c1[nH]cnc1C(=O)NC1CCN(C(=O)OC(C)(C)C)CC1,12.6 µM (active),–
O=C(CSc1cccc2cccnc12)N/N=C/c1cccnc1,12.6 µM (active),–
COc1ccc(-c2c(-c3cc(OC)cc(OC)c3)n(C)c3ccc(-c4ccc5[nH]ccc5c4)cc23)cc1,6.31 µM (active),–
Cc1c(CC(=O)N2C[C@H]3C[C@@H](C2)c2cccc(=O)n2C3)c(=O)oc2cc3occ(C(C)(C)C)c3cc12,12.6 µM (active),–
COc1ccc(C)c2sc(NC(=O)CCS(=O)(=O)c3ccccc3)nc12,–,-23.6
O=C(Nc1cc(Cl)ccc1N1CCCC1)C1=NN(c2ccccc2)C(=O)CC1,12.6 µM (active),–

SMILES,Potency,"activity change, negative = inhibition [%]"
COc1ccccc1CNC(=O)CCCn1nc(C)c2c(C)n(-c3ccccc3)nc2c1=O,12.6 µM (active),–
CC(C)C[C@H](NC(=O)c1[nH]cnc1C(=O)Nc1ccc(CNC(=O)OC(C)(C)C)cc1)C(=O)OC(C)(C)C,4.47 µM (active),–
Cc1ccc(NC2CCCN(C(=O)CSc3ccncc3)C2)cc1C (stereo not given),12.6 µM (active),–
CCC(C)[C@H](NC(=O)[C@H](Cc1ccccc1)n1c(=O)[nH]c2ccccc2c1=O)C(=O)NCC1CCC(C(=O)O)CC1 (stereo not given in full),11.2 µM (active),–
COC(=O)c1c(NC(=O)c2ccco2)sc2c1CC(C)(C)NC2(C)C,14.1 µM (active),–
O=[N+]([O-])/C=C\c1ccc(N2CCCC2)c(F)c1,–,-25.7
O=[N+]([O-])c1c(Nc2ccccc2O)cc(Cl)c2nonc12,3.55 µM (active),–
O=C(CSc1nc2c(sc3ccccc32)c(=O)n1-c1ccccc1)NCc1ccco1,12.6 µM (active),–
CCCCNc1nc2sc3c(c2c(=O)n1-c1cccc(Cl)c1)CCN(C)C3,1.26 µM (active),–
Cc1ccnc(NCc2cccc3ccccc23)c1,10 µM (active),–
CCn1c(=O)c(CCC(=O)N2CCOCC2)c(C)c2c(C)nn(-c3ccccc3)c21,10 µM (active),–
COc1ccc(-n2c(C)cc(C(=O)COC(=O)Cc3n[nH]c(=O)c4ccccc34)c2C)cc1,3.55 µM (active),–
COc1ccc(C(=O)Nc2nnc(S(=O)(=O)N3CCOCC3)s2)cc1,15.8 µM (active),–
COc1ccc(Cn2c(O)c(C=Nc3ccc(O)cc3)c3ccccc3c2=O)cc1,7.94 µM (active),–
Nc1ccc2nc(-c3ccc(-c4nc5ccc(N)cc5[nH]4)cc3)[nH]c2c1,5.62 µM (active),–
COc1ccc(NC(=O)c2ccc(CN3CCN(c4ccccc4)CC3)cc2)cc1OC,12.6 µM (active),–
COc1cc(O)cc(O)c1C(=O)/C=C/c1ccccc1,11.2 µM (active),–
NC(=O)COc1ccc(NC(=O)CC23CC4CC(CC(C4)C2)C3)cc1,11.2 µM (active),–
ClC(/C=N/n1cnnc1)=C/c1ccccc1,10 µM (active),–
O=C(O)c1ccccc1Nc1ccc([N+](=O)[O-])cc1,–,15.4

SMILES,Potency,"activity change, negative = inhibition [%]"
CCOCCCNC(=S)N1CCN(c2nc(-c3ccccc3)cs2)CC1,12.6 µM (active),–
N#C/C(=C\c1ccc(-c2ccc(C(=O)O)cc2)o1)C(=O)Nc1ccc(F)cc1,10 µM (active),–
CCOC(=O)c1c(-c2ccc(C)cc2C)csc1NC(=O)CSc1nnnn1C,3.98 µM (active),–
CCOC(=O)C1CCN(C(=O)CCc2nnc3ccc(NCc4ccco4)nn23)CC1,5.01 µM (active),–
CCOC(=O)N1CCN(CC(=O)c2ccc(O)cc2O)CC1,17.8 µM (active),–
CCOc1cc([N+](=O)[O-])cc(/C=N/NC(=O)c2c(-c3ccccc3)noc2C)c1O,14.1 µM (active),–
CN1C(=O)c2ccccc2N(C)C1c1cccc(O)c1 (stereo not given),15.8 µM (active),–
COc1ccccc1N1CCN(CCCCN2C(=O)C3CCCCN3C2=O)CC1 (stereo not given),12.6 µM (active),–
Fc1ccc(Nc2nc(N3CCOCC3)nc(N3CCOCC3)n2)cc1,12.6 µM (active),–
CC(C)=N/N=C1/NC(=O)C(Cc2ccccc2)S1 (stereo not given),7.94 µM (active),–
CCCCc1nc2cc(C(=O)N3CCN(c4nc(C)cnc4C)CC3)ccc2o1,10 µM (active),–
Cc1onc(NC(=O)c2ccc([N+](=O)[O-])o2)c1Br,11.2 µM (active),–
CCCN(CCC)c1ccc(CC(=O)NC(C)Cc2ccccc2)cc1 (stereo not given),12.6 µM (active),–
CCN(CC)c1ccc(-c2sc(Nc3ccccc3)n[n+]2-c2ccc(F)cc2)cc1,12.6 µM (active),–
O=C(NCCN1CCOCC1)c1ccc(Cl)c(S(=O)(=O)N2CCCCC2)c1,14.1 µM (active),–
COc1ccc(/C=N/NC(=O)c2cc(-c3ccccc3)nc3ccccc23)cc1O,–,-16.7
CSc1ccc(CNC(=O)C(C)n2nc(C)c3c(C)n(-c4ccccc4)nc3c2=O)cc1 (stereo not given),11.2 µM (active),–
COc1ccc(CN2CCC(Oc3ccc(C(=O)NCc4ccccn4)cc3)CC2)c(F)c1,12.6 µM (active),–
O=C(c1ccc2c(=O)n3c(nc2c1)CCCCC3)N1CCN(c2ccc([N+](=O)[O-])cc2)CC1,6.31 µM (active),–
COc1cccc2sc(Nc3nnc(-c4ccccc4Cl)o3)nc12,–,-105
